Shown are actives, neighbours in structure and some others; about 21% of the full set was active somewhere.
TDP1 cell noCPT: qHTS for Inhibitors of human tyrosyl-DNA phosphodiesterase 1 (TDP1): qHTS in cells in absence of CPT | DT40 Tdp1-/- hTDP1 cells, no CPT, ATP luminescence, 48 h | Potency, µM (top dose mostly 46.2 µM), for inactives: at the highest dose activity change, negative = growth inhibition, actives largely listed as inhibitors | 420,000 tested, 15% active; also: potency is read from the fitted curve at half-maximal effect; % is scaled to controls: 0 for no effect and ±100 for the full control effect; nearly all actives have a fitted effect of over 55% in size
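Chicken DT40 Tdp1-/- cells complemented with human TDP1, screened without camptothecin (DMSO vehicle only), 400 cells/well. Compounds pin-transferred, cells incubated at 37 °C for at least 48 hr. Growth read as ATP-dependent luminescence (CellTiter-Glo, 30 min at RT).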
IL1B secr inh: inhibitors of inflammasome signaling (IL-1 beta secretion). AID 743279. activity change, % at 57.5 µM. THP-1 LPS/ATP IL-1B secretion, AlphaLISA, 16 h; hits give low values. 360,000 tested, 4.7% active; in the data active = activity change below about -50%; inconclusive = mostly about -30% to -49%; also: % is scaled to controls: 0 for no effect and ±100 for the full control effect
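THP-1 cells pretreated 1 hr with compounds (up to 57.5 uM final), then stimulated with LPS (250 ng/mL final) plus ATP (1.25 mM final); secreted IL-1B measured by AlphaLISA after 16 hr, decreased signal indicating inhibition.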
ClpP mod: qHTS Assay for Activators of ClpP. purified B. subtilis ClpP, FRET peptide cleavage, 20 min. Potency, µM (highest dose often 57.5 µM), inactives show at the top dose activity change, negative = active. 340,000 tested, 1.9% active. AID 651965, 2013; active = well fitted falling curve with a large enough effect; inconclusive = small, poorly fitted or top-dose-only effect; inactive = no such curve, though single readings can be large or run the other way; also: potency is read from the fitted curve at half-maximal effect; the source files actives as falling curves though it sought activators and does not explain the sign; nearly all actives have a fitted effect of over 65% in size
Target sequence (P80244 whole entry, looked up): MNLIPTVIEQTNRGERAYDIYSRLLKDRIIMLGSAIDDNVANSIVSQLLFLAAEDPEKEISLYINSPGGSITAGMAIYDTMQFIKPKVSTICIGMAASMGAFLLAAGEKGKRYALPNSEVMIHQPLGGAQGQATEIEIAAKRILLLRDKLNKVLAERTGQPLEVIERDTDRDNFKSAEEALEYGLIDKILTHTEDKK
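Buffer: 100 mM Tris/HCl pH8, 100 mM KCl, 0.05% low protease BSA, 2.5% glycerol, 0.01% Tween-20. ClpP 10 microg/mL final; 20 min RT; delta FRET normalized to ADEP and DMSO controls.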
DT40 TDP1 CPT: DT40-hTDP1 cell growth loss with CPT | chicken DT40 Tdp1-/-;hTDP1 cells + 20 nM CPT, ATP luminescence, 48 h | Potency, µM (doses to about 46.2 µM), inactives show top-dose activity change, negative = growth inhibition, actives largely listed as inhibitors | 420,000 tested, 12% active | AID 686979; also: potency is read from the fitted curve at half-maximal effect; % is scaled to controls: 0 for no effect and ±100 for the full control effect; nearly all actives have a fitted effect of over 55% in size
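Chicken DT40 Tdp1-/- cells stably complemented with human TDP1 were seeded at 400 cells/well in medium containing 20 nM camptothecin, exposed to pin-transferred compounds, and grown at 37 °C for at least 48 hr. Viability was read as ATP luminescence.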
D3 antag: blocks the human D3 dopamine receptor. AID 652054. 360,000 tested, 2.5% active. max response, negative = inhibition, %. D3R cells, DiscoveRx beta-arrestin luminescence, antagonist mode; hits give low values; in the data active = max response below about -50%; inconclusive = no clear call, values can overlap the other calls; also: % is scaled to controls: 0 for no effect and ±100 for the full control effect
Target sequence (P35462 whole entry, looked up): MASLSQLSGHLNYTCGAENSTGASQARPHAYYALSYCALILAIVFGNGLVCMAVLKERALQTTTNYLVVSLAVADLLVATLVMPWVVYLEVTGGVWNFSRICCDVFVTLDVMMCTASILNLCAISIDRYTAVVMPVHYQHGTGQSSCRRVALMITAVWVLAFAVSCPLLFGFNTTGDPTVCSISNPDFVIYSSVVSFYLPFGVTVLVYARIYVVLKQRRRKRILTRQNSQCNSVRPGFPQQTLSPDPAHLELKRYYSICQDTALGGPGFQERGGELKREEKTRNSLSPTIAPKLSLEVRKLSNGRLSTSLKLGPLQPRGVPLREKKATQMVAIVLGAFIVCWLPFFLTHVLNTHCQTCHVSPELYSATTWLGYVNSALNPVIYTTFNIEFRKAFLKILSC
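Cells plated overnight at 1500 cells/well, then exposed to library compounds with dopamine controls for 90 minutes at 37 degrees C. DiscoveRx reagent added for 30–60 minutes at room temperature; luminescence read, quantitative HTS format.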
DRD3 agonist: agonists of human D3 dopamine receptor; P35462; D3R DiscoveRx beta-arrestin cells, luminescence, 90 min; max activation, %; 410,000 tested, 0.58% active; in the data active = max activation above about 30%; also: 0% is about no effect
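Agonist-mode cell screen: cells plated at 1500/well and incubated overnight at 37 °C, then exposed to library compounds for 90 min at 37 °C. Detection reagent was added for 30–60 min at room temperature, and luminescence was read.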
Numbers without * were called inactive; ? = inconclusive; nt = no result given; ! = a repeat was not active. Unless noted, calls follow the shape of the dose curve; as a rule, active = well fitted inhibition curve with a large enough effect; inconclusive = small, poorly fitted or top-dose-only effect; inactive = flat fitted curve, though single readings scatter.

SMILES	TDP1 cell noCPT	IL1B secr inh	ClpP mod	DT40 TDP1 CPT	D3 antag	DRD3 agonist
COC(=O)CC1CC2(C(=O)OC)c3[nH]c4ccccc4c3CCN2C1=O (configuration not stated)	0.6%	16.6	-3.8%	-4.1%	0.0	-7.8
Cc1ccccc1CNC(=O)c1cc2cc(S(=O)(=O)N3CCCCC3)ccc2n1C	18.4µM*	nt	?	?	nt	11.4
CC(C)(C)NC(=O)C(c1ccncc1)N(Cc1cccs1)C(=O)Cn1nnc(-c2ccc(F)cc2)n1 (configuration not stated)	-20.5%	0.0	0.4%	?	-1.9	0.6
CCNC(=O)c1c(NC(=O)COc2ccc(F)cc2)sc2c1CCCC2	-16.4%	nt	-0.1%	8.7%	nt	4.9
COc1cc(C(=S)N2CCN(c3cccc(Cl)c3)CC2)ccc1O	18.4µM*	10.2	nt	10.3µM*	0.0	4.1
CCOc1ccc(CNC(=O)CN2C(=O)C(c3ccccc3)Oc3cccnc32)cc1 (configuration not stated)	-12.3%	3.3	-2.3%	-24.5%	30.8	-7.1
CN(C(=S)NC(=O)CCCOc1ccc(Cl)cc1Cl)c1ccccc1	15.8µM*	-3.9	0.3%	?	-21.9	3.3
O=C(NCc1ccc(F)cc1)c1cc(C2CCCCN2C(=O)CCCc2ccccc2)on1 (configuration not stated)	23.1µM*	?	-0.8%	?	0.5	2.4
COc1ccc(C)cc1NC(=O)C(OC(=O)c1ccc([N+](=O)[O-])o1)c1ccccc1 (configuration not stated)	?	-6.1	1.3%	16.4µM*	-24.5	-1.7
O=C(Nc1nc2ccccc2n1CCN1CCOCC1)c1ccc(Cl)cc1	?	nt	nt	-6.1%	-26.6	-14.8
CC(C)n1cc(/C=C/c2cc[n+](C)cc2)c2ccccc21	0.517µM*	-75.7*	nt	0.517µM*	6.5	-6.4
Clc1ccc(CN2CCc3nc(Nc4ccc5c(c4)OCCO5)ncc3C2)cc1	13µM*	nt	-10.2%	16.4µM*	nt	-9.1
Cn1c(CCNC(=O)c2ccco2)nc2cc(NC(=O)c3ccccc3Cl)ccc21	-12.8%	9.8	nt	-15.8%	0.1	7.9
Cc1ccc(CSc2nc3cccnc3n2Cc2ccc(C(=O)NCc3cccs3)cc2)cc1	-3.0%	nt	5.0%	-28.3%	nt	3.7
COc1ccc(CN2CCCC(CNC(=O)c3ccc(F)cc3)C2)c(C)c1C (configuration not stated)	?	-24.9	-2.0%	-26.9%	?	-10.1
Cn1c(N)c(C(=O)CSc2nnc(-c3ccccc3F)n2N)c(=O)n(C)c1=O	14.3%	-4.8	nt	0.7%	1.3	-8.2
COc1cc(F)ccc1CN1CCC(n2nccc2NC(=O)C2CCOC2)CC1 (configuration not stated)	-10.7%	7.7	-6.2%	5.2%	24.6	11.7
CCC(C)(C)c1nnc(NC(=O)C2CCN(C(=O)c3ccco3)CC2)s1	?	24.7	nt	20.6µM*	4.2	2.9
CCOC(=O)c1cccc(NC(=O)NCc2ccc3c(c2)CCN3C(=O)CC)c1	?	nt	0.4%	-22.6%	nt	-0.6
CC(=O)Nc1ccc(C(=O)CSc2nnc3cc(C)c4ccccc4n23)cc1	?	nt	-6.6%	?	nt	6.0
O=[N+]([O-])c1ccc(Nc2ccccc2)c2nonc12	?	21.8	0.0%	?	-24.1	-7.0
O=C1/C(=C\c2ccc(O)cc2)SC(=S)N1Cc1ccccc1	?	-95.9*	nt	?	-81.9*	-24.1
Cn1nnnc1Sc1ncnc2scc(-c3ccccc3)c12	16.4µM*	-104.1*	-0.4%	14.6µM*	0.8	3.7
CC(=Nc1ccccc1C(F)(F)F)c1ccncc1	-3.9%	-0.1	nt	1.4%	24.6	-6.2
CCOc1ccc(C(=O)Nc2ccc3nc(SCc4ccccc4)sc3c2)cc1	8.2µM*	nt	-2.6%	11.6µM*	nt	4.3
SMILES	TDP1 cell noCPT	IL1B secr inh	ClpP mod	DT40 TDP1 CPT	D3 antag	DRD3 agonist
N=NC(=O)c1ccccc1Nc1c(O)[nH]c2ccccc12	?	-1.4	-2.4%	20.6µM*	-17.1	-16.6
FC(F)(F)c1ccc(-c2cccc3c2C2CC3CCN2Cc2ccc3c(c2)OCO3)cc1 (configuration not stated)	16.4µM*	8.5	?	?	68.2	8.1
OC(COc1ccc2cc(Br)ccc2c1)CN1CCCC1 (configuration not stated)	23.1µM*	-4.9	0.9%	?	-27.0	-16.1
Fc1ccc(-c2nc3c(-c4ccc(Cl)cc4)cnn3cc2CCN2CCOCC2)cc1	-3.6%	-9.6	-0.7%	11.3%	-1.2	-0.2
O=C(NCC1(N2CCOCC2)CCCC1)c1cnn(-c2nccc(-c3ccco3)n2)c1C1CC1	-29.0%	nt	nt	?	nt	nt
COc1ccc(N=CC2CCCCC2=O)c([N+](=O)[O-])c1 (configuration not stated)	?	-84.8*	0.3%	?	3.8	6.0
Cn1c2ccccc2c2c(C(=O)N3CCN(C(=O)c4ccco4)CC3)cn(C3CCCCC3)c(=O)c21	?	-24.1	3.4%	?	5.9	1.1
OCCN1CCN(CC(O)COCC2COc3ccccc3O2)CC1 (configuration not stated)	-3.3%	-1.3	nt	4.2%	-17.0	2.3
CCOc1cc(/C=N/NC(=O)CNc2ccc(C)cc2)ccc1OC(=O)c1ccccc1	?	?	-1.1%	29.1µM*	-3.1	4.7
COc1ccc(-n2c3c(c(=O)[nH]c2=O)C(NC(=O)c2ccccc2Cl)(C(F)(F)F)C(=O)N3)cc1 (configuration not stated)	0.9%	nt	-4.2%	15.4%	nt	-1.2
Cc1ccc(NC(=O)NC2CCCCC2)cc1Cl	-20.1%	?	0.9%	-18.5%	12.4	-15.3
Cc1ccc(S(=O)(=O)N2C[C@H]3[C@H]4C(=O)N(c5ccccc5)C(=O)[C@H]4C[C@H](OC(=O)Nc4c(C)noc4C)[C@@]3(O)C2)cc1	?	-22.5	-0.3%	-27.0%	3.0	-6.7
CCCNC(=O)N1CCCN(S(=O)(=O)c2ccc3c(ccn3CC)c2)CC1	nt	nt	-4.2%	nt	nt	-2.6
COc1cccc(CNC(=O)C2CCN(C(=O)N3CCOc4ccc(Cl)cc43)CC2)c1OC	20.6µM*	nt	-4.2%	?	nt	2.3
CC(=O)Nc1ccccc1NC(=O)C/C(C)=N/NC(=O)C(=O)N1CCCCC1	-1.7%	0.0	nt	1.2%	-15.2	-9.2
CCNc1nc(NCC)n2c(SCC(=O)c3ccc(C(C)C)cc3)nnc2n1	25.9µM*	12.4	-1.2%	23.1µM*	0.0	-3.8

Bioassay records deposited in PubChem by National Center for Advancing Translational Sciences (NCATS).
